Results from PubChem BioAssay AID686933 (National Center for Advancing Translational Sciences (NCATS), 2013).
Inconclusive results are not listed. A number with no mark means an inactive call. The source made the active and inactive calls. The call rests on the fitted dose curve; in most records, active means well fitted inhibition curve with a large enough effect; inconclusive means small, poorly fitted or top-dose-only effect; inactive means flat fitted curve, though single readings scatter.

target: Luciferin 4-monooxygenase (Photinus pyralis) (UniProt P08659); experiment: qHTS screen for small molecules that inhibit ELG1-dependent DNA repair: SAR in Biochemical Luciferin Assay; details: purified firefly luciferase, luciferin luminescence counter-screen; series mostly up to 57.5 µM; activity change, negative = inhibition: at the top concentration
Description: Cancer cells divide rapidly compared to normal cells in the body. During cell division, cancer cells need to duplicate their genome by DNA replication. The failure of genome duplication leads to cancer cells' death. Therefore, inhibitors of DNA replication could specifically kill cancer cells. Based on this concept, many chemotherapeutic agents were developed and have been used to treat cancer patients. However, there are a limited number of agents available in the clinical setting, and some of those that do exist have low efficacy and severe side effects. Therefore, if we can find the compounds that effectively block DNA replication either by directly damaging DNA or by inhibiting other cellular mechanisms, the options for cancer treatment will be broadened. With this in mind, we developed a quantitative high-throughput ELG1-luciferase reporter gene assay. Small molecules that specifically block ELG1 function in response to DNA damage can be identified by monitoring the suppression of luciferase activity. Since ELG1 defines a pathway for repairing DNA damage, agents blocking ELG1 function can be used to sensitize cancer cells to chemotherapeutic agents whose mechanism of action involves the induction of DNA damage. This counter assay is a luciferase assay, that following treatment with putative ELG1 antagonists, aims to eliminate luciferase enhancers/inhibitors. NIH Molecular Libraries Probe Production Network [MLPCN] NIH Chemical Genomics Center [NCGC] MLPCN Grant: R03 MH092164 Assay Provider: Kyungjae Myung, NHGRI, NIH
3 uL of substrate reagent will be pipetted into each well in 1536-well white, solid-bottom plates using a FRD dispenser, followed by addition of 23 nL of DMSO or compounds by pintool. After compound addition, 1 µL of luciferase will be added into the wells. The plates will be read in a ViewLux CCD-based plate reader.

SMILES | activity change, negative = inhibition [%] | Potency
COc1ccc(C2=Nn3c(nnc3-c3ccccc3OC)SC2)cc1OC | 6.27 | 
CN(Cc1ccco1)c1ncnc2ccc(-c3cccc(Cl)c3)cc12 | -10.7 | 
OCC1OC(n2cnc3c(=S)nc[nH]c32)C(O)C1O (stereo not given) | 4.5 | 
CN(C)c1cccc(-c2ccnc(N3CCC(C(N)=O)CC3)n2)c1 |  | 16400 nM (active)
O=C(Nc1ccccn1)c1sc2ccccc2c1Cl |  | 164 nM (active)
N#Cc1ccc(-c2ccc(-c3nc4ccccc4c(=O)[nH]3)o2)cc1 | 0.924 | 
COc1ccc(OC)c(-c2nnc3n2N=C(c2ccc(OC)c(OC)c2)CS3)c1 | 4.84 | 
c1cncc(CNc2ncnc3ccc(-c4ccoc4)cc23)c1 | -6.33 | 
COc1cc2c(cc1OC)C1C(=O)c3c(O)cc4c(c3OC1CO2)C=CC(C)(C)O4 (stereo not given) | -5.2 | 
CC(/C=C/C(=O)NO)=C\[C@@H](C)C(=O)c1ccc(N(C)C)cc1 | -28.1 | 
CS[C@@H]1SC[C@H]2C(=O)N(C)C(C(C)C)C(=O)OC[C@@H](NC(=O)c3cnc4ccccc4n3)C(=O)N[C@@H](C)C(=O)N(C)[C@H]1C(=O)N(C)C(C(C)C)C(=O)OC[C@@H](NC(=O)c1cnc3ccccc3n1)C(=O)N[C@@H](C)C(=O)N2C (stereo not given in full) | -3.21 | 
O=c1[nH]c(-c2ccc(-c3cccc(Cl)c3)o2)nc2ccccc12 |  | 461 nM (active)
Cc1csc(CNc2ncnc3ccc(-c4ccoc4)cc23)c1 | -18.3 | 
Cc1nc(Nc2nc3ccccc3o2)nc2c1CCCC2 |  | 651 nM (active)
O=C(COc1ccccc1F)Nc1ccc(-c2nc3ccccc3s2)cc1 | -25.4 | 
